# Screening results from PubChem BioAssay.
# This is one part of a sample in which hits are shown more often than they occur.
# JMJD2E inh: JMJD2E (human) inhibition | JMJD2E catalytic domain, FDH-coupled NADH fluorescence (FDH is formaldehyde dehydrogenase) | Potency, µM (titrated, usually from 57.1 µM), usual class: inhibitors | hit rate 1.6% among 230,000; active means well fitted inhibition curve with a large enough effect, not every such curve was filed as active; inconclusive means small, poorly fitted or top-dose-only effect, or another doubt; inactive means no such curve, though single readings can be large or run the other way; further: nearly all actives have a fitted effect of over 50% in size
# Six1-Eya2 inh: blocks human Six1 binding to Eya2; Q15475+O00167; activity change, % (test concentration not listed); hit rate 0.56% among 360,000; AID 651725; AlphaScreen GST-Six1/His-Eya2 binding, biochemical; stronger effect = lower value
#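 GST-Six1 + His-Eya2 (5X stock: 250/500 nM); Tris pH 8.0, 300 mM NaCl, 0.05% BSA, 0.02% Tween 20; GSH donor/Ni acceptor beads; 1 h 37 °C dark; AlphaScreen readout.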
# CtBP-E1A blk: CtBP/E1A binding inhibition | activity change, % (concentration not given with the values) | hit rate 0.49% among 340,000 | AID 651724 | AlphaScreen GST-E1A/His-CtBP binding, 1536-well; stronger effect = lower value
#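 Protein mix (5X: 125 nM each GST-E1A, His-CtBP) was incubated with pinned compound 2 h at 37 deg C in dark, in 50 mM Tris pH 8.0 buffer with 300 mM NaCl. Glutathione donor and nickel acceptor beads followed; AlphaScreen signal read after 1 h.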
# L3MBTL1 block: L3MBTL1 (human) inhibition; Q9Y468; AlphaScreen L3MBTL1–H3K9me1 peptide binding; Potency, µM (top dose mostly 57.1 µM), most hits filed as inhibitors; hit rate 0.66% among 230,000; AID 485360; active means well fitted inhibition curve with a large enough effect; inconclusive means small, poorly fitted or top-dose-only effect; inactive means no such curve, though single readings can be large or run the other way; further: nearly all actives have a fitted effect of over 60% in size
# Target sequence (Q9Y468 whole entry, looked up): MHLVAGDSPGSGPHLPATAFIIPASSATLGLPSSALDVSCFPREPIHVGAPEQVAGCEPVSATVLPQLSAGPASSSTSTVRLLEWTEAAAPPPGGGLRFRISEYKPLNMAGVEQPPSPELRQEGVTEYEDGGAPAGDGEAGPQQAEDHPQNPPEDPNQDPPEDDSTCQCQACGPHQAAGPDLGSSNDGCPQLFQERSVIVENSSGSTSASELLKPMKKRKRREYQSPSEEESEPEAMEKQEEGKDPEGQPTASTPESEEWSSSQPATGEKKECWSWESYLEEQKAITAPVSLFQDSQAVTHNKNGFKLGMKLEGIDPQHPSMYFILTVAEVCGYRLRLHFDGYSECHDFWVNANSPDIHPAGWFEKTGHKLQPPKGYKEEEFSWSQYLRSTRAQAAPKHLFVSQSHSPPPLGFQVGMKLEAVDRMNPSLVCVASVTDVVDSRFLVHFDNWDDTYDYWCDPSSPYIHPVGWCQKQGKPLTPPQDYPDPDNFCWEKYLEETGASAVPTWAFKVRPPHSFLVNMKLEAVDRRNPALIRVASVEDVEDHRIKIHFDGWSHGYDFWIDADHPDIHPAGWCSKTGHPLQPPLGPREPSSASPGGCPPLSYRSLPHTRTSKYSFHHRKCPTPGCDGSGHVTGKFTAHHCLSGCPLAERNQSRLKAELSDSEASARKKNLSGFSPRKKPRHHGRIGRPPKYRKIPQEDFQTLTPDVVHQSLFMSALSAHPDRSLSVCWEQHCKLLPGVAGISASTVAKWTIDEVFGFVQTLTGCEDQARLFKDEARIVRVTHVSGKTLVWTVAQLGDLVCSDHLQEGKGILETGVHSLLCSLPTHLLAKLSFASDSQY
#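 AlphaScreen proximity signal between nickel-chelate acceptor and streptavidin donor beads (final 10 ug/mL) reports binding of 50 nM L3MBTL1 to 75 nM biotin-H3 K9me1 peptide; complex incubated with compounds 30 min at room temperature; cefsulodin titration as control.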
# Hits are given with their value; n = inactive; u = inconclusive; x = not tested or not shown; ! = repeats disagree; [ ] = remark or other dose. Unless noted, no stated cut-off is given here; in the data, active means activity change below about -65%; inconclusive means mostly about -30% to -63%; inactive means weaker than that.
SMILES,JMJD2E inh,Six1-Eya2 inh,CtBP-E1A blk,L3MBTL1 block
CCC1(C)CC(C(N)=S)CCO1 (stereo not drawn),u,n,n,n
NC(=O)CI,32µM,x,x,x
CCn1cc(C(=O)O)c(=O)c2cc(F)c(N3CCNCC3)cc21,16µM,x,x,n
CC(=O)c1ccc2c(c1)C1C(Cl)C(Sc3ccccc3[N+](=O)[O-])CC1C(C(=O)O)N2 (stereo not drawn),u,n,n,4µM
O=C(N/N=C/c1c(O)n(Cc2ccc(F)cc2)c(=O)[nH]c1=O)c1ccccc1O,25µM,-88,u,n
CC(C)c1ccc(N2C(=O)NC(=O)/C(=C\c3cnc(-c4ccccc4)nc3)C2=O)cc1,20µM,n,n,n
Cc1c(N=Nc2c(O)[nH]c(=S)[nH]c2=O)c(=O)n(-c2ccccc2)n1C,n,-84,-93,u
CC/C=C\C/C=C\C/C=C\C/C=C\C/C=C\CCCC(=O)NCCO,n,x,x,x
C=C1C2C[C@]3(C4CC5[C@@]6(C)CC[C@H](O)[C@@]5(C3CC2=O)C4[N+]([O-])(CC)C6)[C@@H]1O (stereo partly drawn),n,x,x,x
c1ccc2c(c1)OC[C@@H](C1=NCCN1)O2,n,x,x,x
O=C(N/N=C/c1c(O)n(Cc2ccccc2)c(=O)[nH]c1=O)c1ccccc1O,n,-89,n,n
CN(C(=O)Cc1ccc(Cl)c(Cl)c1)[C@H](CN1CCCC1)c1ccccc1,n,x,x,x
C/C=C(/C)C(=O)O[C@H]1C(C)=C2C([C@@H]1OC(=O)CCCCCCC)[C@@](C)(OC(C)=O)C[C@@H](OC(=O)CCC)[C@@]1(O)[C@H]2OC(=O)[C@@]1(C)O (stereo partly drawn),n,x,x,x
Oc1cc2c(cc1O)[C@H]1c3ccccc3CN[C@H]1CC2,25µM,x,x,x
COC(=O)C1=Nc2ccccc2/C1=C\c1c(O)n(-c2ccc(OC)cc2)c(=O)[nH]c1=O,18µM,n,n,n
COc1ccc(Cn2c(O)c(C=NCCN3CCOCC3)c(=O)[nH]c2=O)cc1,n,n,n,n
CCOC(=O)c1ccc(N2C(=O)CC(N3CC=C(c4ccc(F)cc4)CC3)C2=O)cc1 (stereo not drawn),14µM,n,n,u
CC1=C(C(=O)O)N2C(=O)C(NC(=O)Cc3ccccc3)C2SC1 (stereo not drawn),n,n,n,x
C/C(O)=C(/C#N)C(=O)Nc1cc(Br)ccc1Br,n,x,x,x
CC(=O)OCC(=O)C1CCC2C3CC=C4CC(O)CC[C@@]4(C)C3CC[C@]12C (stereo partly drawn),n,x,x,x
Cc1cccc(N2C(=O)NC(=O)/C(=C\c3cnc(-c4ccccc4)nc3)C2=O)c1,n,n,n,n
O=C(O)c1cccc2c1NC(C(=O)O)C1CC(Sc3ccccc3[N+](=O)[O-])C(Cl)C21 (stereo not drawn),n,u,n,2.2µM
O=[N+]([O-])c1cccc(O)c1,x,n,n,n
FC(F)=C(F)CCSc1ncn[nH]1,4.5µM,n,n,n
Cl.Cl.Cl.Cl.Cl.Cl.N.N.N.N.NNNNN.NNNNN.O.O.[Ru].[Ru].[Ru],32µM,x,x,x
SMILES,JMJD2E inh,Six1-Eya2 inh,CtBP-E1A blk,L3MBTL1 block
O=c1[nH]c(=O)n(Cc2ccccc2)c(O)c1/C=N/NCCO,n,u,n,n
O=[N+]([O-])c1cc(S(=O)(=O)c2ccc(O)c([N+](=O)[O-])c2)ccc1O,n,u,n,10µM
O=C1C=CC(=O)c2c(O)cccc21,7.1µM,x,x,x
c1ccc([C@H]2CNCc3ccccc32)cc1,n,x,x,x
C=CCn1c(O)c(N=Nc2c(C)n(C)n(-c3ccccc3)c2=O)c(=O)[nH]c1=S,n,-91,-87,20µM
Cc1c(N=Cc2c(O)n(Cc3ccc(F)cc3)c(=O)[nH]c2=O)c(=O)n(-c2ccccc2)n1C,n,n,n,x
COc1ccc(Cn2c(O)c(/C=N/NC(=O)c3ccccc3O)c(=O)[nH]c2=O)cc1,n,-87,-72,n
O=C1NC(=O)C(=Cc2ccc(N3CCN(C(=O)c4ccccc4)CC3)c([N+](=O)[O-])c2)C(=O)N1,22µM,n,n,x
Oc1ccccc1O,14µM,n,n,18µM
COc1cc2c(cc1OC)[C@@H]1C(=O)c3ccc4oc(C(C)C)cc4c3OC1CO2 (stereo partly drawn),n,x,x,x
CCCCCCC(=O)N/N=C/c1c(O)n(CCc2ccccc2)c(=O)[nH]c1=O,u,u,u,n
CCCCC/C=C\C/C=C\C/C=C\CCCCC(=O)NCCO,n,x,x,x
NC(Cc1cc(O)c(O)cc1O)C(=O)O (stereo not drawn),13µM,x,x,0.16µM
CCn1c(C)[n+](CC)c2ccc(S(=O)(=O)NC)cc21,7.9µM,n,n,n
CC[C@]1(C2=NCCN2)Cc2ccccc2O1,n,x,x,x
O=C(O)c1ccccc1O,u,n,n,n
COC(=O)C1=Nc2ccccc2/C1=C\c1c(O)n(-c2ccc(Br)cc2)c(=O)[nH]c1=O,n,n,n,n
Cc1ccc(N2C(=O)NC(=O)/C(=C/c3cnc(-c4ccccc4)nc3)C2=O)cc1C,13µM,n,n,n
Cn1c(O)c(C=NCC2CCNCC2)c(=O)n(C)c1=O,u,x,x,n[11.4 µM]
O=C1Nc2ccccc2C2(CCN(CCc3ccc(C(F)(F)F)cc3)CC2)O1,n,x,x,x
O=C1NC(=O)C(=Cc2ccc(N3CCOCC3)o2)C(=O)N1,18µM,n,n,n
O=C(O)c1cc(O)c(O)c(O)c1,0.35µM,x,x,x
S=C(S)N1CCCC1,u,n,n,n
C=C1[C@@H](O)C2C=CC[C@H](C)C(=O)[C@@](C)(O)C=C[C@@H](OC(C)=O)[C@@]23C(=O)N[C@H](Cc2ccccc2)[C@@H]3[C@@H]1C (stereo partly drawn),n,x,x,x
NNCc1cccc(O)c1,22µM!,n,n,x
SMILES,JMJD2E inh,Six1-Eya2 inh,CtBP-E1A blk,L3MBTL1 block
CN[C@@H]1C[C@H](c2ccc(Cl)c(Cl)c2)c2ccccc21,n,x,x,x
O=C(N/N=C/c1c(O)n(CCc2ccccc2)c(=O)[nH]c1=O)c1ccccc1O,28µM,u,x,x
CCCN1CCCC(c2cccc(O)c2)C1 (stereo not drawn),n,x,x,x
CCOc1ccc(-n2c(O)c(N=Nc3c(C)n(C)n(-c4ccccc4)c3=O)c(=O)[nH]c2=O)cc1,7.9µM,-90,-91,25µM
O=C(NCNC(=O)N[C@H]1C(=O)NC(=O)N1CO)N[C@H]1C(=O)NC(=O)N1CO,n,x,x,x
Cn1c(O)c(C(c2ccncc2)c2c(O)n(C)c(=S)n(C)c2=O)c(=O)n(C)c1=S,n,-68,u,x
C=CCN1C(=O)/C(=C/c2ccc(N3CCOCC3)o2)C(=O)NC1=S,n,n,n,n
CC(=O)OCC1=C(C(=O)O)N2C(=O)C(NC(=O)CCCC(N)C(=O)O)C2SC1 (stereo not drawn),8.9µM,x,x,x
C[C@]12CC[C@@H](O)CC1CCC1C2CC[C@]2(C)C(=O)CC[C@@H]12 (stereo partly drawn),n,x,x,x
Nc1c(C(=O)NCc2ccco2)c2nc3ccccc3nc2n1CCN1CCOCC1,u,u,-73,x
COC(=O)[C@@]1(Cc2ccccc2)[C@H]2c3cc(C(=O)N(C)C)[nH]c3C[C@H]2CN1C(=O)c1ccccc1,n,x,x,x
COc1ccc(C(=O)O)cc1OC,n,n,n,x
